Drawing on PubChem BioAssay (Tox21), this text covers Potency and outcome for eleven compounds.

The nature of assay [1]: qHTS assay to identify small molecule agonists of the NFkB signaling pathway - cell viability counter screen (AID 1159515; calls by dose curve; further: nearly all actives have a fitted effect of over 55% in size; further: potency means the concentration at half of the fitted maximal effect). In short, it runs like this:
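5 hr compound treatment of NFkB-bla ME-180 cells (2,000/well, seeded overnight beforehand), followed by reporter substrate for 1.5 hr. CellTiter-Glo added afterward; luminescence after 30 min RT.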

Assay [2] in a line: qHTS assay to identify small molecule antagonists of the retinoid-related orphan receptor gamma (ROR-gamma) signaling pathway - cell viability counter screen (AID 1159520). Further: nearly all actives have a fitted effect of over 50% in size. Further: potency means the concentration at half of the fitted maximal effect. In short, it runs like this:
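Tet-on ROR gamma CHO cells (1,000/well) were plated 4 hr, given compounds in DMSO for 2 hr at 37 C, then induced with 1 uM final doxycycline for 16 hr. Viability was read as ATP by CellTiter-Glo luminescence after 30 min.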

Assay [3] can be described thus: qHTS assay to identify small molecule agonists of the AP-1 signaling pathway - cell viability counter screen (AID 1159525; calls by dose curve; further: nearly all actives have a fitted effect of over 55% in size; further: potency means the concentration at half of the fitted maximal effect). A digest of the protocol: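 ME-180 AP-1-bla, 2500 cells/well, Opti-MEM + 0.5% dialyzed FBS; overnight 37 °C; cpd 15-pt titration, 5 h 37 °C; CellTiter-Glo 30 min RT; luminescence read; normalised to TOAB and DMSO controls.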
A short description of assay [4]: qHTS assay to identify small molecule antagonists of the retinoic acid receptor (RAR) signaling pathway (AID 1159552; further: nearly all actives have a fitted effect of over 50% in size; further: potency means the concentration at half of the fitted maximal effect). In short, it runs like this: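 Antagonism of retinol-induced RARE reporter activity was measured in C3RL4 cells. Exposure to compounds and 1 uM final retinol lasted 6 hr at 37 C, with luminescence as endpoint.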
The nature of assay [5]: qHTS assay to identify small molecule agonists of the retinoic acid receptor (RAR) signaling pathway (AID 1159553). In short, it runs like this: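 Activation of retinol signaling was monitored via a RARE luciferase reporter in C3RL4 cells. After 6 hr compound treatment at 37 C, detection reagent was added for 30 min at room temperature before luminescence reading.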
The nature of assay [6]: qHTS assay to identify small molecule antagonists of the estrogen related receptor (ERR) signaling pathway from Tox21 library - cell viability counter screen (AID 1224834). Further: nearly all actives have a fitted effect of over 30% in size. Further: potency means the concentration at half of the fitted maximal effect. In short, it runs like this:
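CellTiter-Fluor fluorescence measured; ERR cells; 17.5 h compound incubation at 37 C; 30 min reagent step.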

Assay [7] concerns the target Luciferin 4-monooxygenase (Photinus pyralis) (UniProt P08659). Put plainly: qHTS assay to identify small molecule inhibitors of firefly luciferase (AID 1224835). Further: nearly all actives have a fitted effect of over 25% in size. Further: potency means the concentration at half of the fitted maximal effect. In short, it runs like this:
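Quantitative HTS format; KM concentrations of both substrates. Purified P. pyralis FLuc activity quantified from luminescence images.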

Assay [8] in a line: qHTS assay to identify small molecule antagonists of the vitamin D receptor (VDR) signaling pathway - cell viability counter screen (AID 743225). Further: nearly all actives have a fitted effect of over 50% in size. Further: potency means the concentration at half of the fitted maximal effect. A digest of the protocol:
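Same-well multiplex: following 16 h treatment of HEK 293T cells carrying a UAS-driven beta-lactamase reporter with compound and agonist (3 nM final), and a 2 h FRET substrate step, CellTiter-Glo was added and luminescence read after 30 min.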

Assay [9] deals with Nuclear receptor ROR-gamma (Homo sapiens) (UniProt P51449). Put plainly: qHTS assay to identify small molecule antagonists of the retinoid-related orphan receptor gamma (ROR-gamma) signaling pathway (AID 1159521; further: nearly all actives have a fitted effect of over 50% in size; further: potency means the concentration at half of the fitted maximal effect). In short, it runs like this: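 Inducible-expression reporter assay: doxycycline (1 uM final) switched on RORγ in CHO cells bearing a ROR response element-luciferase construct, with test compounds present from 2 h beforehand. Decreased luminescence after 16 h defined antagonist activity.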

A short description of assay [10]: qHTS assay to identify small molecule agonists of the RXR signaling pathway - cell viability counter screen (AID 1159529). Further: nearly all actives have a fitted effect of over 50% in size. Further: potency means the concentration at half of the fitted maximal effect. A digest of the protocol:
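Counter screen: CellTiter-Glo luminescence. Cells: RXR-alpha-UAS-bla HEK 293T. Medium: 2% charcoal-stripped FBS. Treatment: 16 h, 37 C. Reagent incubation: 30 min, RT.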

A short description of assay [11]: qHTS assay to identify small molecule antagonists of the retinoid acid receptor (RAR) signaling pathway - cell viability counter screen (AID 1159551). Further: nearly all actives have a fitted effect of over 35% in size. Further: potency means the concentration at half of the fitted maximal effect. In short, it runs like this:
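Seed C3RL4 cells; next day add compound, then retinol to 1 uM final; incubate 6 h at 37 C; add CellTiter-Glo; read luminescence after 30 min at RT.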

Assay [12] is described as follows: qHTS assay to identify small molecule agonists of the vitamin D receptor (VDR) signaling pathway - cell viability counter screen (AID 743224). Further: nearly all actives have a fitted effect of over 50% in size. Further: potency means the concentration at half of the fitted maximal effect. In short, it runs like this:
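Here cell health was gauged by luminescent ATP detection (CellTiter-Glo, 30 min RT) in VDR-bla cells that had been incubated with test compounds for 16 h at 37C and 5% CO2.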

Assay [13] can be described thus: qHTS assay to identify small molecule antagonists of the estrogen related receptor (ERR) signaling pathway (AID 1224819; further: nearly all actives have a fitted effect of over 50% in size; further: potency means the concentration at half of the fitted maximal effect). A digest of the protocol:
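qHTS in ERR cells, 2,000/well, 1536 format. Cpd (DMSO) added after 6 h settle, 18 h 37 C. One-Glo luminescence, 30 min RT.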

Assay [14] can be described thus: qHTS assay to identify small molecule agonists of the estrogen related receptor (ERR) signaling pathway (AID 1224820). In short, it runs like this:
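Cells: ERR line from NTP, 2,000/well. Pre-incubation 6 h, 37 C/5% CO2. Compound (DMSO) pin transfer, 18 h 37 C. One-Glo, 30 min RT, luminescence.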

A short description of assay [15]: qHTS assay to identify small molecule agonists of the estrogen related receptor signaling pathway with the pleiotropic PPARgamma coactivator (PGC) (AID 1224823). A digest of the protocol:
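Steps: plate PGC/ERR cells at 2,000 cells/well; incubate 6 h, 37 C/5% CO2; pin-transfer compounds (DMSO); incubate 18 h, 37 C; add One-Glo; 30 min RT; read luminescence.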

The nature of assay [16]: qHTS assay to identify small molecule antagonists of the estrogen related receptor signaling pathway with the pleiotropic PPARgamma coactivator (PGC) cell viability counter screen (AID 1224822;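 further: series mostly up to about 46 µM; viability read after 17.5 h compound exposure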). A digest of the protocol:
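Compounds in DMSO, with positive and negative controls, were applied to PGC/ERR cells (2,000/well) and left 17.5 h at 37 C before CellTiter-Fluor detection.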

Results filed as inconclusive are left out. Active and inactive are the calls of the source. Unless noted, the call rests on the fitted dose curve; in most records, active means well fitted curve in the direction sought with a large enough effect in the repeat runs; inconclusive means weak or mixed curves; inactive means no such curve, though single readings can be large; an effect the other way counts as inactive or inconclusive.

Luciferin 4-monooxygenase (Photinus pyralis), sequence (P08659 whole entry, looked up): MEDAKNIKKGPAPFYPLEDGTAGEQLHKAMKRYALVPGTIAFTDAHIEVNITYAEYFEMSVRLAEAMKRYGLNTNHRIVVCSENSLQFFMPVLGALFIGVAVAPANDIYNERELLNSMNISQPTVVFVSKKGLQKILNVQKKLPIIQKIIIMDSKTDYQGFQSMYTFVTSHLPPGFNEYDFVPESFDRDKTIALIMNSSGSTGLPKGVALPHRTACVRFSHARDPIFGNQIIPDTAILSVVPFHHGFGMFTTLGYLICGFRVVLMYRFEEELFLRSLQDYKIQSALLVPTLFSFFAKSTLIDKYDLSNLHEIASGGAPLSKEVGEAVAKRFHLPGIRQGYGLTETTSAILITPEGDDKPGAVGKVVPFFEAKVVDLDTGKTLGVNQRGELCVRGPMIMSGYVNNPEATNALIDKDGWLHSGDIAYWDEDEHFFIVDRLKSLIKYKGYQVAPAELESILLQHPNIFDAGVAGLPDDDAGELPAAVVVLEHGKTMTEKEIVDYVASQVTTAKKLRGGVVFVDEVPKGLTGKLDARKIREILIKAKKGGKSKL

Take `CN(C)CCCOC1(Cc2ccccc2)CCCCCC1`: the Potency result in assay [1], in [2], in [3], in [4], in assay [5] and in assay [6] was “inactive” throughout. Besides, the Potency result in assay [7] is “inactive”.
Regarding `Nc1cc(C(F)(F)F)ccc1S`, the Potency entry in assay [8], in assay [1], in assay [3] and in assay [11] was “inactive” each time. In addition, the Potency is 26.6 µM (active) in [9], 8.49 µM (active) in assay [10] and 6.68 µM (active) in assay [4].
With `CCc1cc(Cc2cc(CC)c(N)c(CC)c2)cc(CC)c1N`, the Potency was 49 µM (active) in assay [1], 48.6 µM (active) in assay [9] and 38.9 µM (active) in [10]. Besides, the Potency entry in assay [4] and in assay [7] was “inactive” throughout.
In the case of `Clc1ccc2n[nH]nc2c1`, the Potency entry in [8], in assay [1], in assay [2], in assay [3], in [10] and in assay [11] was “inactive” in each case. The Potency entry in assay [6] and in assay [7] was “inactive” throughout.
For the compound `N#CSc1ccc(N)c([N+](=O)[O-])c1`, the Potency is 55.3 µM (active) in assay [12], 48.9 µM (active) in assay [9], 17.3 µM (active) in [4] and 54.8 µM (active) in [6]. Besides, the Potency entry in assay [1] and in assay [3] was “inactive” throughout.
Turning to `O=c1c(-c2ccccc2)c1-c1ccccc1`, the Potency result in assay [1] and in [5] was “inactive” each time. Further, the Potency in assay [9] was 18.8 µM (active); in assay [10], 6.01 µM (active); in [4] it was 4.22 µM (active); in assay [6], 8.41 µM (active).
Turning to `CC(=O)N1CCN(c2ccc(OC[C@H]3CO[C@](Cn4ccnc4)(c4ccc(Cl)cc4Cl)O3)cc2)CC1`, the Potency in assay [12] was 21.9 µM (active); in [8] it was 38.9 µM (active); in assay [1] it was 61.6 µM (active); in assay [9], 9.69 µM (active); in assay [3], 49 µM (active); in assay [10], 17.4 µM (active). Also, the figures for the Potency in assay [13] and in [6] were 9.08 µM (active) and 27.3 µM (active), respectively. The call in assay [14] and in [15] was inactive.
As to `CCCCCCCCOc1ccccc1C(=O)Nc1ccc(C(=O)OCC[N+](C)(CC)CC)cc1`, the Potency entry in assay [12], in assay [9], in assay [5] and in assay [7] was “inactive” in each case. Also, the Potency was 12 µM (active) in assay [1], 26.8 µM (active) in assay [3] and 10.7 µM (active) in assay [10].
With `CNc1ccc(O)cc1`, the Potency is 38.8 µM (active) in assay [12]; 48.9 µM (active) in assay [1]; 7.68 µM (active) in [2]; 24.5 µM (active) in assay [3]; 34.6 µM (active) in assay [10]; 27.3 µM (active) in [11]. Moreover, the Potency in assay [4] was 27.3 µM (active); in assay [6], 43.2 µM (active); in [7], 39.8 µM (active).
On to `CCCCC(CC)COC(=O)c1ccccc1C(=O)O` (stereo not drawn), for which the Potency result in assay [1], in assay [2], in assay [3], in assay [10], in [11] and in assay [13] was “inactive” in each case. The Potency entry in assay [16], in assay [6] and in [7] was “inactive” in each case. For the same compound, the result in assay [14] and in assay [15] was inactive.
Regarding `CCCCCCCCCCCCCCCC(=O)OC[C@H](O)[C@H]1OC(=O)C(O)=C1O`, the Potency in assay [12] is 34.7 µM (active); in assay [10] it was 38.9 µM (active); in assay [7], 63.3 µM (active). For the same compound, the Potency entry in [8], in [1], in assay [2] and in assay [11] was “inactive” each time.
